PubChem BioAssay (NCI)
The panel holds about 83,000 compounds, 20% with a hit somewhere; the sample as a whole holds those more often.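 Assay: single dose, 48 h. Readout: percent growth (0 = no net growth; negative = cell death). Active: <10.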 A number with no mark means an inactive call. Activity calls are given as the source filed them.

Key:
Assay in all cases: NCI-60 one-dose screen, 48 h (100 = growth as untreated, 0 = no growth, -100 = all killed)
Conditions in all cases: 10 µM unless noted
T-47D breast = test system: T-47D breast
BT-549 breast = test system: BT-549 breast
MDA-MB-435 melanoma = test system: MDA-MB-435 melanoma
SW-620 colon = test system: SW-620 colon
MCF7 breast = test system: MCF7 breast
HCT-116 colon = test system: HCT-116 colon
HCC-2998 colon = test system: HCC-2998 colon
KM12 colon = test system: KM12 colon

Row | Structure (SMILES) | growth (T-47D breast) | growth (BT-549 breast) | growth (MDA-MB-435 melanoma) | growth (SW-620 colon) | growth (MCF7 breast) | growth (HCT-116 colon) | growth (HCC-2998 colon) | growth (KM12 colon)
1 | COc1cc(-c2nc(N=Nc3c(O)[nH]c4ccc(Br)cc34)[nH]c(=O)c2C#N)cc(OC)c1OC | 90.6% | 105% | 102% | 93.4% | 99.7% | 99.2% | 117% | 100%
2 | COc1ccc(Nc2nn3c(-c4ccccc4)cc(-c4ccccc4)nc3c2C(N)=O)c(OC)c1 | 34.9% | 46.5% | 57.5% | 57.2% | 46.7% | 21.5% | 86.9% | 51.1%
3 | COc1ccc(C(=O)NC(=O)Nc2cc3c(cc2F)/C(=C/c2[nH]c(C)c(CCC(=O)O)c2C)C(=O)N3)c(F)c1 | 47.8% | 25.2% | 36.8% | 26.6% | 41.7% | 37% | 50.3% | 11.7%
4 | CCOC(=O)c1c(/N=C2\SC(=O)/C(=C\C(=O)OC)N2NC)sc2c1CCN(C(=O)OCC)C2 | 93.4% | 91.7% | 101% | 105% | 98.7% | 95% | 92.5% | 99.1%
5 | O=C(Nc1ccncc1)C(=O)c1cn(S(=O)(=O)c2ccc(Br)cc2)c2ccccc12 | 41% | 41.1% | -3.46% (active) | 18.2% | 19.7% | 14.3% | 72% | 26.2%
6 | O=C(c1c[nH]c(=O)c(-c2ccccc2)c1)c1ccccc1O | 78.4% | 93.2% | 96.7% | 92.6% | 92.6% | 90.5% | 94.2% | 89.6%
7 | OC(c1cc2cc(Br)ccc2c2cc(Br)ccc12)C1CCCCN1 (centres undefined) | -75.3% (active) | 69% | -78% (active) | -75% (active) | -88.2% (active) | -72.7% (active) | -81.5% (active) | -91.7% (active)
8 | C=C(C)[C@@H]1C[C@@H]2Cc3cc(Cl)ccc3N1O2 | 106% | 99.6% | 99.4% | 96.7% | 100% | 96.1% | 99.1% | 105%
9 | COc1ccc(CCNC2=CC(=O)CCC2)cc1OC | 100% | 103% | 110% | 101% | 105% | 106% | 106% | 99%
10 | c1ccc(-c2cn(-c3ccccc3)c(-c3ccccc3)n2)cc1 | 67.5% | 72.5% | 72.6% | 23.2% | -31.1% (active) | -91.4% (active) | 92.3% | 11.8%
11 | COc1ccc2c(c1)NC1=C(C(=O)OC1)C2c1cc(OC)c2c(c1)OCO2 (centres undefined) | 53.8% | 32.4% | -14.7% (active) | 21.2% | 17.9% | 6.69% (active) | 11.3% | 2.35% (active)
12 | CCO/C=N/C1=C(C#N)C(c2ccc(Cl)cc2)c2c(c3ccc(C)cc3[nH]c2=O)O1 (centres undefined) | 78.4% | 86.7% | 90.7% | 84.6% | 78.7% | 82.4% | 99.5% | 97.1%
13 | CCCCNC(=O)Oc1ccc(/C(=C(\C)c2ccccc2)c2ccc(OCCN(CC)CC)cc2)cc1 | 40.3% | 72.3% | 58.7% | 69.7% | 33.8% | 48.1% | 82.6% | 60.6%
14 | COc1cc2c(cc1OCCCN1CCN(CCCn3c4ccccc4c4ccccc43)CC1)N=C[C@@H]1CCCN1C2=O | -31.1% (active) | -84.1% (active) | -80.5% (active) | -83.2% (active) | -72% (active) | -27.8% (active) | -86.3% (active) | -64.7% (active)
15 | Cc1ccc(N2CCN(C(C)C(N)=O)CC2)cc1 (centres undefined) | 102% | 88.9% | 114% | 107% | 106% | 98.3% | 102% | 112%
16 | O=C(CN1CCN(c2cc3c(cc2F)c(=O)c(C(=O)N/N=C/c2ccccc2O)cn3C2CC2)CC1)N/N=C\c1ccccc1O | 17.9% | 45.5% | 17.6% | 36.6% | 10% | 15.6% | 39.5% | 18.3%
17 | COc1ccc2c(c1)[nH]c(=O)c1c3cc(OC)ccc3cn21 | 13.6% | 36.8% | -9.37% (active) | -2.37% (active) | 14.1% | -89% (active) | 32.1% | -13.1% (active)
18 | CCOc1cc2c(Cl)ncnc2c(OCC)c1OCC | 76.3% | 75.1% | 78.5% | 59.2% | 52.4% | 49.6% | -45.3% (active) | 71.6%
19 | CCN(CC)c1ccc(/C=C2\Oc3ccc(O)c(I)c3C2=O)cc1 | 55.1% | 54.4% | 16.7% | 43.2% | 26.9% | 33.9% | 97.2% | 43.3%
20 | Fc1ccc(Nc2nc(NCCNc3ccnc4cc(Cl)ccc34)nc(N3CCOCC3)n2)cc1 | 83.3% | 81.9% | 28.2% | 47.1% | 55% | 37.3% | -51.2% (active) | 78.6%
21 | NC(=S)N/N=C(/CCN1CCCC1)CC(C1=C(O)C2=CCCCC2OC1=O)c1ccccc1 (centres undefined) | 47% | 90.9% | 90.7% | 69% | 14.9% | 9.46% (active) | 102% | 102%
22 | Brc1cccc(-c2cc(-c3ccc4c(c3)OCCCO4)[nH]n2)c1 | 29.2% [25 µM] | 72.8% [25 µM] | -7% [25 µM] (active) | 31.8% [25 µM] | 23.2% [25 µM] | 51.4% [25 µM] | 75.6% [25 µM] | 20% [25 µM]
23 | C=C1CCC2C3(C)COC(c4ccc(N(C)C)cc4)OC3CCC2(C)C1C/C=C1/C(=O)OCC1O (centres undefined) | 52.1% | 46.4% | 7.31% (active) | 26% | 29.5% | 21.6% | 112% | 54.6%
24 | CCn1c2ccccc2c2cc(NC(=O)Nc3ccc([N+](=O)[O-])cc3C)ccc21 | 29.3% | 79.2% | 17.4% | 51.9% | 35.7% | 31.6% | 10.5% | 26.5%
25 | Clc1ccc(-c2nc3ccccc3s2)cc1Cl | 61.3% | 97.4% | 121% | 82.6% | 67.8% | 99% | 93.9% | 97.1%
26 | c1ccc(-c2nc(N3CCNCC3)c3nc(-c4ccccc4)oc3n2)cc1 | -56.6% (active) | 97.5% | -93.7% (active) | -78.8% (active) | -69.2% (active) | -89.4% (active) | -90.3% (active) | -86.1% (active)
27 | CCN(CC)c1ccc(CNc2ccnc3ccccc23)cc1 | 29% | 45.4% | 48.2% | 70.8% | 33.3% | 30.3% | 36.9% | 73.6%
28 | COc1ccc(-c2cn(-c3cccc(C(=O)/C=C/c4cc(OC)c(OC)c(OC)c4)c3)c(=O)[nH]2)cc1OC | 62.9% | 85% | 83.2% | 94.5% | 53.3% | 63.6% | 103% | 70.9%
